# Results: PubChem BioAssay AID540256 (National Center for Advancing Translational Sciences (NCATS), 2011)
# About 3,700 (1.2%) of roughly 300,000 compounds were called active. Inconclusive results (about 20%) are left out. The list comes from a sample in which actives are over-represented; it also holds similar structures and randomly drawn compounds. Values without a mark were called inactive. Calls follow the shape of the full dose curve; tested in HEK293 cells.
# Assay: qHTS for Inhibitors of binding or entry into cells for Lassa Virus; also: nearly all actives have a fitted effect of over 50% in size
# Conditions: Lassa virus pseudotype entry inhibition, cell reporter; series mostly up to 37.9 µM; activity change, negative = inhibition: at the top concentration
# % is scaled to controls: 0 for no effect and ±100 for the full control effect; potency is read from the fitted curve at half-maximal effect.
SMILES,"activity change, negative = inhibition",Potency
COc1cccc(N(C(=O)c2snc(C(N)=O)c2N)C(C(=O)NCC2CCCO2)c2c[nH]c3ccccc23)c1 (configuration not stated),–,5.62 µM (active)
C(=N\Nc1ccc2ccccc2n1)/c1ccc2c(c1)OCO2,–,2.24 µM (active)
COc1ccc(Cc2nc3ccc(C(=O)NCC4CCOCC4)cc3o2)cc1OC,15.9%,–
CCCCOc1ccc(-c2nnc(-c3ccco3)o2)cc1,-15.9%,–
O=C(NNc1nc(N2CCCC2)nc(N2CCCC2)n1)c1ccccc1,15.5%,–
COc1cc(NC(=O)CSc2ccc(-c3cccnc3)nn2)cc(OC)c1,2.53%,–
Cn1c(N)c(C(=O)COC(=O)c2cccc(S(=O)(=O)N3CCOCC3)c2)c(=O)n(C)c1=O,-0.757%,–
O=C(NCCCN1CCCC1=O)C(=O)NCC1OCCN1S(=O)(=O)c1ccc(Br)cc1 (configuration not stated),12.8%,–
COc1cc2c(cc1OC)C(Cc1cc(OC)c(OC)cc1[N+](=O)[O-])=NCC2,-1.16%,–
Cc1nc(N2CCC(C)CC2)c2c(C)c(C(=O)Nc3cc(F)ccc3C)sc2n1,19.3%,–
O=C(Cc1ccc(Br)cc1)N1CCN(c2ccccn2)CC1,4.49%,–
CN(C)c1ccc(NC(=S)N(CCc2ccccc2)C2CC(=O)N(c3c(Cl)cccc3Cl)C2=O)cc1 (configuration not stated),–,3.55 µM (active)
COC(=O)Cc1c(-c2[nH]c3ccccc3c2CC(=O)OC)[nH]c2ccccc12,17.1%,–
CCOc1ccc(S(=O)(=O)Nc2ccc(OC)nc2)cc1,-16% [at 46.1 µM],–
CCCCOc1ccc(C(=O)NN2CCN(C)CC2)cc1,-1.96%,–
COc1cc(/C=C2\SC(=S)N(Nc3ncc(C(F)(F)F)cc3Cl)C2=O)cc(OC)c1OC,-0.887%,–
CCOc1ccc(/C=C(/C#N)c2nnc(N3CCOCC3)n2-c2ccccc2)cc1OC,0.0997% [at 46.1 µM],–
Cc1c(C(=O)N2CCCc3ccccc32)oc2ccccc12,0.632% [at 46.1 µM],–
CCC(=O)c1ccc(OC(=O)/C=C/c2cc(OC)c(OC)c(OC)c2)cc1,18.5% [at 46.1 µM],–
COc1ccc(C2=Nc3cc(C)ccc3OC2)cc1,–,10 µM (active)
COc1ccc(-c2csc(NC(=O)CCCc3cccs3)n2)cc1,18%,–
O=C(CN1CCN(c2ccccn2)CC1)N1CCc2ccccc21,15.1%,–
CCOc1ccc(N(Cc2ccccc2)C(=O)c2nc(SCC)ncc2Cl)cc1,-1.9% [at 46.1 µM],–
Cc1cc(C)nc(NC(=O)C(C)N2C(=O)c3ccccc3C2=O)n1 (configuration not stated),17.9%,–
O=C(CSc1nnnn1C1CCCC1)N1CCCCC1,8.28% [at 46.1 µM],–
COc1ccc(C(=O)COC(=O)c2c(C)noc2C)cc1Cl,2.78% [at 46.1 µM],–

SMILES,"activity change, negative = inhibition",Potency
COc1ccc(CCNC(=O)C(Sc2ccccn2)c2ccccc2)cc1OC (configuration not stated),-5.66%,–
CC(C)(C)c1ccc(C(=O)NCC(c2ccco2)S(=O)(=O)c2ccc(F)cc2)cc1 (configuration not stated),–,12.6 µM (active)
CCOc1cc(N2CCOCC2)c(OCC)cc1NC(=O)COc1cccc2cccnc12,–,6.31 µM (active)
CCOc1ccc(CNC(=O)CCc2c(C)nn(-c3ccc(N4CCCCC4)nn3)c2C)cc1,-7.82% [at 46.1 µM],–
NC(=S)NN=C1CCCC(C(F)(F)F)C1 (configuration not stated),8.5%,–
c1ccc(C(c2ccccc2)N2CCN(Cc3nnnn3C3CCCCC3)CC2)cc1,–,11.6 µM (active)
CCCCCCn1c(CN2CCCCC2)nc2c1c(=O)n(C)c(=O)n2C,-21.6%,–
CN(C)C(CNC(=O)c1cc2ccccc2o1)c1ccccc1 (configuration not stated),1.37%,–
COc1ccc(C(CCN(Cc2ccc(OC)c(OC)c2)C(=O)CCl)c2ccccc2)cc1 (configuration not stated),–,10 µM (active)
CC(C)OC(=O)c1ccc(NCc2cc(O)ccc2O)cc1Cl,–,10 µM (active)
Cc1cc(C)c(-c2n[nH]c3c2C(c2ccccc2F)N(CCO)C3=O)c(O)c1 (configuration not stated),-14.4% [at 46.1 µM],–
O=C(CSc1ncnc2sccc12)N1CCN(C(=O)c2cccs2)CC1,21.3%,–
Cc1sc2ncnc(N3CCC(C(=O)NNC(=O)c4ccc(F)cc4)CC3)c2c1C,-25.3%,–
COCOCCn1cc(CN2CCS(=O)(=O)N(Cc3ccc(-c4cccc(N(C)C)c4)cc3)C(CC(C)C)C2=O)nn1 (configuration not stated),6.61% [at 46.1 µM],–
CCc1nnc(SCc2c(F)cccc2Cl)c2cc3sccc3n12,-13.9% [at 46.1 µM],–
Cc1cc(Br)ccc1NC(=S)NC1CCCC1,-13% [at 46.1 µM],–
CCOC(=O)c1ccc(NC(=O)C2CCN(S(=O)(=O)c3ccc4c(c3)CCCC(=O)N4)CC2)cc1,-0.487% [at 46.1 µM],–
Cc1ccccc1CCNC(=O)C1CCC(=O)N(Cc2ccc(Cl)cc2)C1 (configuration not stated),-1.95%,–
O=C(c1cc(COc2cccc(C(F)(F)F)c2)on1)N1CCSCC1,-13%,–
COc1cccc(/C(C)=N/Nc2ncc(Cl)cc2Cl)c1,15.6%,–
Cc1nnc(SCC(=O)N2c3ccccc3C(C)(c3ccc(Cl)cc3)CC2(C)C)s1 (configuration not stated),–,10 µM (active)
Cc1ccccc1-n1c(SCC(=O)NCc2cccs2)nnc1-c1ccncc1,13.7%,–
Cc1c(C(=O)Nc2cccc(S(=O)(=O)N3CCOCC3)c2)oc2ccccc12,-20.8%,–
NC1=NC(c2ccc([N+](=O)[O-])cc2)N(c2ccc(F)cc2)C(N)=N1 (configuration not stated),28.8% [at 46.1 µM],–
S=C(NN=C1CCN(Cc2ccccc2)CC1)NC1CCCCC1,-5.93%,–
Cc1cc(C)c2nc(-c3ccco3)cc(C(=O)O)c2c1,-3.99% [at 46.1 µM],–
